Assay results taken from PubChem BioAssay (NCATS).
Inconclusive results are not listed. Unmarked numbers belong to inactive results. Active and inactive are the calls of the source. Calls come from the whole dose curve; tested in HEK293 reporter line.

test: qHTS for Inhibitors of the Functional Ribonucleoprotein Complex (vRNP) of Lassa (LASV) Arenavirus: Viability assay - alamar blue signal for LASV Primary Screen (AID 1347083); settings: cell viability, alamar blue fluorescence (LASV minigenome counter-screen); series mostly up to 57.5 µM; activity change, negative = reduced viability: at the top concentration
% is set by controls: 0 for no effect and ±100 for the full control effect.
Note: nearly all actives have a fitted effect of over 80% in size.

Row | SMILES | activity change, negative = reduced viability
1 | CC[C@H]1OC(=O)[C@H](C)[C@@H](O[C@H]2C[C@@](C)(OC)[C@@H](O)[C@H](C)O2)[C@H](C)[C@@H](O[C@@H]2O[C@H](C)C[C@H](N(C)C)[C@H]2O)[C@](C)(O)C[C@H](C)C(=NOCOCCOC)[C@H](C)[C@@H](O)[C@]1(C)O | 7.16%
2 | CCCCC1CCC(=O)O1 (stereo not given) | 11.9% [at 115 µM]
3 | CC(=CCOc1ccc2ccc(=O)oc2c1)C1=CC(=O)C(C)(C)O1 | -6.41%
4 | O=C(O)CO.[NH2-].[NH2-].[Pt+2] | 11.4%
5 | C=Cc1ncc(OC)c2c1[nH]c1ccccc12 | -17%

test: qHTS for Inhibitors of the Functional Ribonucleoprotein Complex (vRNP) of Lymphocytic Choriomeningitis Arenaviruses (LCMV): Viability assay - alamar blue signal for LCMV Primary Screen (AID 1347085); settings: alamar blue viability counter-screen, LCMV vRNP screen cells; series mostly up to 57.5 µM; activity change, negative = lower viability: at the top concentration; note: potency is the fitted concentration of half-maximal effect

Row | SMILES | Potency | activity change, negative = lower viability
6 | CCCCCN=C(N)NN=Cc1c[nH]c2ccc(OC)cc12 | 10.9 µM (active) | 
7 | CC(=O)OCC(=O)[C@@]12OC(C)(C)O[C@H]1C[C@H]1[C@@H]3C[C@H](F)C4=CC(=O)C=C[C@]4(C)[C@@]3(F)[C@@H](O)C[C@@]12C |  | -12.7%
8 | CCN(CC)CCNC(=O)COc1ccc(Cl)cc1 |  | 5.12%
9 | C[C@@H](Oc1ccc2[nH]nc(C=Cc3cnn(CCO)c3)c2c1)c1c(Cl)cncc1Cl | 27.3 µM (active) | 
10 | CO[C@H]1C[C@@H]2CC[C@@H](C)[C@@](O)(O2)C(=O)C(=O)N2CCCC[C@@H]2C(=O)O[C@H]([C@H](C)C[C@@H]2CC[C@H](OP(C)(C)=O)[C@H](OC)C2)CC(=O)[C@H](C)C=C(C)[C@@H](O)[C@@H](OC)C(=O)[C@H](C)C[C@H](C)C=CC=CC=C1C | 0.0153 µM (active) | 
11 | O=c1[nH]c(=O)n([C@H]2C[C@@H](O)[C@@H](CO)O2)cc1F | 7.69 µM (active) | 
12 | O=C(O)CO |  | -4.47% [at 115 µM]
13 | CCC1=C[C@@H]2CN(C1)Cc1c([nH]c3ccccc13)[C@@](C(=O)OC)(c1cc3c(cc1OC)N(C)[C@@H]1[C@@](O)(C(=O)OC)[C@H](OC(C)=O)[C@]4(CC)C=CCN5CC[C@]31[C@@H]54)C2 | 0.217 µM (active) | 
14 | CNC1CCC(N(Cc2cccc(-c3ccncc3)c2)C(=O)c2sc3c(F)ccc(F)c3c2Cl)CC1 (stereo not given) | 5.44 µM (active) | 
15 | C[C@H]1[C@H](O)O[C@@H]2O[C@@]3(C)CC[C@@H]4[C@H](C)CC[C@@H]1[C@@]24OO3 | 15.8 µM (active) | 
16 | Cc1cnc(Nc2ccc(N3CCN(C)CC3)cc2)nc1Nc1cccc(S(=O)(=O)NC(C)(C)C)c1 | 30.6 µM (active) | 
17 | CN(C)CCN1C(=O)c2cccc3cc(N)cc(c23)C1=O | 6.85 µM (active) | 
18 | O=C(OCCOCCO)c1ccccc1Nc1cccc(C(F)(F)F)c1 |  | 0.774%
19 | O=C1NC(=O)[C@@H](c2cn3c4c(cccc24)CCC3)[C@H]1c1c[nH]c2ccccc12 | 4.32 µM (active) | 
20 | C=C1C(=O)O[C@@H]2C[C@@H](C)[C@@H]3C=CC(=O)[C@@]3(C)[C@@H](OC(C)=O)[C@H]12 | 4.47 µM (active) | 
21 | O=C(c1ccc(F)c(F)c1Nc1ccc(I)cc1F)N1CC(O)([C@H]2CCCCN2)C1 | 3.06 µM (active) | 
22 | Cn1cc(-c2cnn3c(N)c(Br)c([C@H]4CCCNC4)nc23)cn1 | 1.53 µM (active) | 
23 | O=C(C=Cc1ccc(CN(CCO)CCc2c[nH]c3ccccc23)cc1)NO | 1.37 µM (active) | 
24 | COc1cc(C)ccc1O |  | 26.4% [at 115 µM]
25 | C/C=C/c1ccc(OC(C)[C@@H](O)c2ccc(O)c(OC)c2)c(OC)c1 (stereo not given in full) |  | -0.495%
26 | CC[n+]1c(/C=C/C=C2/N(C)c3ccccc3C2(C)C)sc2ccccc21 | 0.708 µM (active) | 
27 | COC1C(O)C(C)OC(OC2CCC3(C)C(CCC4C3C(O)CC3(C)C(C5=CC(=O)OC5)CCC43O)C2)C1O (stereo not given) | 0.355 µM (active) | 
28 | COc1cc(C(=O)NC2CCN(C)CC2)ccc1Nc1ncc2c(n1)N(C1CCCC1)CCC(=O)N2C(C)C | 15.3 µM (active) | 
29 | C=C1CCC2[C@](C)(CO)[C@H](O)CC[C@@]2(C)[C@@H]1/C=C/C1=CCOC1=O (stereo not given in full) |  | 19.5%
30 | CC(=O)OC1CC2(O)C3CCC4CC(O)CCC4(C)C3CCC2(C)C1C1=CC(=O)OC1 (stereo not given) | 0.316 µM (active) | 
31 | Clc1ccc(C2(c3ccc(-c4cn[nH]c4)cc3)CCNCC2)cc1 | 5.44 µM (active) | 
32 | CC(=O)OCC(=O)[C@@]12N=C(C)O[C@H]1C[C@H]1[C@@H]3CCC4=CC(=O)C=C[C@]4(C)[C@@H]3[C@@H](O)C[C@@]12C |  | -21.2%
33 | COc1cc(C(=S)N2CCOCC2)cc(OC)c1OC |  | 7.35%
34 | CC(Cc1ccccc1)(NC(=O)CN)c1ccccc1 (stereo not given) |  | -7.15%
35 | O=C(CC12CC3CC(CC(C3)C1)C2)Nc1cccc2nc(NCCNCCO)ccc12 | 24.3 µM (active) | 
